tim23-1 inh = growth inhibitors of tim23-1 mutant yeast | 330,000 compounds, 1.3% hits | AID 463212 | S. cerevisiae tim23-1 growth, BacTiter-Glo luminescence, 24 h | inhibition, % at 20 µM;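 active = growth inhibition of the mutant yeast at or above 50%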;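 note: temperature-sensitive mutant grown at 25 °C; plate controls were DMSO-treated mutant yeast for no effect and medium wells lacking yeast for full effect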
tim10-1 inh = growth inhibitors of tim10-1 mutant yeast; 330,000 compounds, 2.2% hits; AID 463190; S. cerevisiae tim10-1 ts strain growth, BacTiter-Glo, 24 h; inhibition, % at 20 µM;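 active = inhibition of at least 40%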;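 note: mutant grown at 25 °C; 0% = DMSO wells with yeast and 100% = wells holding no yeast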
NLRP3 yeast inh = NALP3 inhibition in yeast; 330,000 compounds, 0.39% hits; Yeast reconstituted NLRP3/ASC/caspase-1, beta-gal luminescence, 24 h; inhibition, % at 10 µM;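 active = inhibition of 50% or more; inactive = inhibition below 50%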;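 note: plate controls were induced DMSO wells for no effect and uninduced yeast grown without galactose for full effect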
PfHsp90 set2 = inhibits growth of yeast expressing Plasmodium falciparum Hsp90. 310,000 compounds, 0.32% hits. inhibition, % at 9.4 µM. S. cerevisiae expressing PfHsp90, BacTiter-Glo ATP, 48 h; yeast lacking PDR1 and PDR3 efflux regulators;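 active = every replicate shows inhibition above about 80%, whatever the replicate mean, limit read from the data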;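 note: 0% = DMSO neutral controls and 100% = 20 µM radicicol positive controls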
TIM10 inh = TIM10 yeast growth inhibition; S. cerevisiae TIM10 strain growth, BacTiter-Glo luminescence, 24 h; inhibition, % at 10 µM; 330,000 compounds, 1.4% hits; AID 463195;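 active = inhibition of 40% or more at the single tested concentration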;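 note: wild-type TIM10 isogenic control strain grown at permissive 25 °C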
NALP1 inh = blocks the NALP1 inflammasome reconstituted in yeast; S. cerevisiae NALP1/ASC/caspase-1 growth, X-gal OD620, 72 h; inhibition, % at 10 µM; 280,000 compounds, 0.61% hits; AID 2071; in the data active = inhibition mostly above about 24%, no sharp cut-off; inactive = mostly below about 32%
TIM10 conf = confirmation of TIM10 yeast growth inhibitors | S. cerevisiae tim10 strain growth, BacTiter-Glo luminescence, 24 h | 4,600 compounds, 63% hits | shares compounds with TIM10 inh | inhibition, % at 10 µM;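 active = inhibition of yeast growth at or above a set limit in either of two replicates at 10 µM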;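 note: this counterscreen used the strain with wild-type TIM10; 0% = yeast with DMSO and 100% = medium wells lacking yeast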
* marks the source's active call; other numbers are inactive results; x = no result given. Shown are actives, neighbours in structure and some others; about 4.1% of the full set was active somewhere.

SMILES | tim23-1 inh | tim10-1 inh | NLRP3 yeast inh | PfHsp90 set2 | TIM10 inh | NALP1 inh | TIM10 conf
Clc1ccc2c(c1)C(C1=NCCN1)c1ccccc1CS2 (stereo not given) | 2 | -15 | 12 | -2 | 6 | 9 | x
CCc1cccc(N=c2c([N+](=O)[O-])nn(-c3ccc(Cl)cc3)n2O)c1 | 34 | 34 | 34 | 1 | 46* | 7 | 30
C[C@@H](C(=O)Nc1ccc(OC(F)F)c(Cl)c1)N1C(=O)C2CC=CCC2C1=O (stereo not given in full) | 13 | 16 | 13 | -6 | -1 | x | x
N#CC1=C(N)Oc2n[nH]c(-c3cccs3)c2C1c1cccs1 (stereo not given) | 0 | 34 | 11 | -9 | 46* | 2 | 23
CCC(=O)c1ccccc1OCCCN1CCC(Cc2ccccc2)CC1 | 22 | 9 | 42 | -13 | 5 | x | x
COc1ccc(C(=O)Nc2ccc(OCC(F)(F)C(F)F)c(C(F)(F)F)c2)cc1OC | 45 | 37 | 5 | -11 | 45* | 11 | 12
COc1ccc(C(CNC(=O)C(=O)NC2CCCC2)N2CCN(C)CC2)cc1 (stereo not given) | -25 | -21 | 2 | -5 | -3 | x | x
CCCCc1nnc(NC(=O)c2ccc3c(=O)n4c(nc3c2)CCC4)s1 | 0 | -1 | -15 | x | 0 | x | x
Cc1ccc2cc(CCNC(=O)c3cc4ccccc4o3)c(=O)[nH]c2c1C | 38 | -1 | 10 | -22 | 58* | 15 | 32*
CCOc1ccc(OCCC(=O)N(CC)CC(=O)Nc2c(F)cccc2F)cc1 | 6 | 7 | 1 | -26 | -7 | x | x
COc1cccc(NC(=O)[C@H](CC(C)C)NC(=O)N2CCn3c2nc2ccccc23)c1 | 24 | 17 | 14 | 6 | 11 | -1 | x
O=C(CSCc1ccccc1)N1CCN(S(=O)(=O)c2cccc(F)c2)CC1 | 21 | 16 | 23 | 14 | -2 | x | x
O=C(c1cc2sccc2n1Cc1ccc(F)cc1)N1CCN(c2nc3ccccc3s2)CC1 | 26 | 32 | -5 | 4 | 43* | -116 | 19
O=C(NCc1nc(-c2ccc(Cl)cc2)no1)c1ccc2c(c1)OCO2 | 20 | -20 | 26 | 0 | 43* | 2 | 8
COc1ccc(CCn2c(-c3ccccc3)nc3c(c(=O)c4ccccc4n3C)c2=O)cc1 | -6 | -9 | 50 | x | -9 | 18 | x
COc1ccc(C(=O)COC(=O)C2CCCN2C(=O)C23CC4CC(CC(C4)C2)C3)cc1 (stereo not given) | 34 | 29 | 8 | -21 | 44* | 10 | 33*
Cc1ccc(S(=O)(=O)c2nc(Nc3nccs3)sc2Cl)cc1 | 18 | 29 | 5 | x | 48* | 4 | 29
CCCCn1c(N)c(N(CC(C)C)C(=O)Cc2ccc3c(c2)OCCO3)c(=O)[nH]c1=O | 17 | 18 | 12 | -23 | 5 | x | x
CCCN(CC(=O)Nc1ccccc1OC)C(=O)Cn1c(=O)oc2ccccc21 | x | x | x | 2 | x | x | x
CCN(C1CCS(=O)(=O)C1)S(=O)(=O)c1ccc(Cl)s1 (stereo not given) | 19 | 4 | 10 | 16 | -1 | x | x
O=C(Nc1ccc(S(=O)(=O)N2CCOCC2)cc1)c1ccc(Cl)s1 | 33 | 36 | 8 | -1 | 41* | 7 | 30
CCOC(=O)Cc1csc(NC(=O)c2ccc3c(c2)OCO3)n1 | -12 | -20 | 20 | x | 43* | 0 | -3
COc1cccc(N2CCN(c3ccc4nnc(CCC(=O)Nc5ccccn5)n4n3)CC2)c1 | -4 | -6 | 13 | -10 | 1 | 8 | x
Cc1cc(C)nc(OC(C(=O)O)C(OCc2ccccc2)(c2ccccc2)c2ccccc2)n1 (stereo not given) | -1 | -1 | 19 | 6 | 97* | 5 | 6
Fc1ccc(CN2CCN(c3ncnc4scc(-c5ccccc5)c34)CC2)cc1 | 47 | 36 | 20 | -17 | 26 | 27 | x
SMILES | tim23-1 inh | tim10-1 inh | NLRP3 yeast inh | PfHsp90 set2 | TIM10 inh | NALP1 inh | TIM10 conf
O=C(Nc1nc2ccccc2s1)C1CC(=O)N(c2ccc(Cl)cc2)C1 (stereo not given) | 43 | 27 | 7 | -9 | 48* | -14 | -22
N#CC(c1nc2ccccc2nc1N1CCCC1)S(=O)(=O)c1ccccc1 (stereo not given) | 28 | 38 | 27 | -24 | 41* | 42 | 17
CC(=O)Oc1ccc2c(=O)c(Oc3ccccc3[N+](=O)[O-])coc2c1 | 11 | 21 | 17 | -5 | 8 | 6 | x
CCn1c(SCC(=O)Nc2ccc(Cl)cc2)nc2nc3c(cc2c1=O)CCCC3 | -3 | 9 | 5 | 0 | 11 | 26 | x
Cc1cccc(NC(=O)c2cc([N+](=O)[O-])ccc2NCC2CCCO2)n1 (stereo not given) | 37 | 37 | 19 | -19 | 49* | 14 | 43*
O=C(CCOc1ccccc1)Nc1ccnn1C1CCN(Cc2ccccc2)CC1 | 3 | -9 | 5 | 5 | 0 | 0 | x
c1ccc(-c2nc(N3CCCCCC3)nc(-n3ccnc3)n2)cc1 | 17 | 16 | -4 | -23 | 48* | 18 | 28
COc1cc(OC)cc(C(=O)NC(=S)NCCc2ccccc2)c1 | 48 | 22 | -3 | -21 | 44* | 5 | 18
COc1ccc(N(CC(=O)NN=C2CCN(C)CC2)S(=O)(=O)c2ccccc2)c(OC)c1 | 21 | 11 | 12 | 1 | 0 | -1 | x
CCc1ccc(N=CC23c4ccccc4C(c4ccccc42)C2C(=O)N(c4ccc(OC)cc4)C(=O)C23)cc1 (stereo not given) | 49 | 39 | 33 | -22 | 64* | -4 | 48*
CN1/C(=C\C(=S)NC(=O)c2ccccc2Cl)C(C)(C)c2ccccc21 | 50 | 36 | 24 | 0 | 40* | 31 | 15
COc1cccc(C(=O)N/N=C(/c2ccccc2)c2ccccn2)c1 | 35 | 35 | 15 | 7 | 40* | -33 | 5
Oc1ccc(Cl)cc1CNc1ccccn1 | 4 | 1 | 15 | -31 | 0 | 21 | x
Cc1ccc(-c2nn(-c3ccc(F)cc3)cc2C(=O)N(C)CC(=O)Nc2ccc(N3CCOCC3)cc2)cc1 | 3 | 14 | 14 | x | 7 | x | x
CCc1nc(Nc2ccc(O)cc2)c2oc3ccccc3c2n1 | 45 | 5 | 28 | 0 | 4 | 10 | x
Cc1ccc(CSc2nnc(-c3ccncc3)n2N)cc1 | 2 | -8 | 11 | x | 42* | 21 | 8
O=S(=O)(c1ccccc1)c1nc(-c2ccc(Cl)cc2)oc1NCCCN1CCOCC1 | 27 | 31 | 19 | -9 | 9 | x | x
Cn1c(=O)n(Cc2ccccc2)c(=O)c2c1nc1n2CCCN1C1CCCCC1 | 18 | 33 | -4 | -65 | 41* | x | 27
O=C(c1cnccn1)N1CCc2c([nH]c3ccccc23)C1c1cccc(Cl)c1 (stereo not given) | 30 | 23 | -3 | -12 | 41* | -11 | 24
CCCC(=O)Nc1ccc(NC(=S)NC(=O)c2cccs2)cc1 | -27 | -22 | 6 | 22 | 10 | 8 | x
